Source: PubChem BioAssay (Tox21)
Inconclusive results are not listed. The source holds several records for some structures; these can differ, active in one and inactive in another. Calls of active or inactive are those of the source. The call rests on the fitted dose curve.

What follows are compounds tested against Thyrotropin receptor (Homo sapiens) (UniProt P16473) (assay: qHTS assay to identify small molecule antagonists of the thyroid stimulating hormone receptor (TSHR) signaling pathway (AID 1259385; further: nearly all actives have a fitted effect of over 20% in size)). Details: TSHR-HEK293 cAMP HTRF, TSH-stimulated antagonist mode; series mostly up to 92.4 µM; activity change, negative = inhibition: at the top concentration.
Excerpt: U.S. Tox21 Program National Center for Advancing Translational Sciences [NCATS] NIH Chemical Genomics Center [NCGC] U.S. Environmental Protection Agency [EPA] National Institutes of Environmental Health Sciences [NIEHS] National Toxicology Program [NTP] U.S. Food and Drug Administration [FDA] Tox21 Assay Overview: TSHR is the receptor for thyrotropin (thyroid stimulating hormone or TSH), a member of the glycoprotein hormone family. TSH is released by the anterior pituitary gland and is the main regulator of thyroid gland growth and development. Upon binding circulating thyrotropin, a G-protein signal cascade activates adenylyl cyclase and […] cAMP concentration is increased. cAMP is a key second messenger involved extensively in cellular signal transduction pathways associated with the majority of G-protein coupled receptors (GPCRs). The activation of these GPCRs by neurotransmitters, lipids, nucleotides, peptides and hormones results in the activation or the inhibition of plasma membrane-bound adenylate cyclase through heterotrimeric G-proteins. A cell-based TSHR assay can be used to screen chemical compounds that modulate TSHR either in agonist or antagonist mode.
Tox21 Assay Protocol Summary: TSHR-Hek293 cells were dispensed at 800 cells/4uL/well in 1536-well white plates using a Multidrop dispenser. After the assay plates were incubated at a 37C/5% CO2 incubator for 18 hrs, 23 nL of compounds dissolved in DMSO, positive controls or DMSO only was transferred to the assay plate by a pin tool, followed by 1 ul medium containing Ro20-1724. For the antagonist mode screening, 1 uL of TSH was added on the top of the cell/compound mixtures to achieve a final agonist concentration of 1.5 ng/mL. After 30 min of incubation at room temperature, 2.5 ul/well of cAMP-d2 and 2.5 ul/well of anti-cAMP-cryptate were added respectively into the assay plates using a Flying Reagent Dispenser. The plates were incubated at room temperature for 1 hr. The fluorescence intensity in the plates was measured using an Envision plate reader. Each test compound was measured at 15 concentrations and in triplicates.
On the % scale 0 is the no-effect control and ±100 the full control effect; potency means the concentration at half of the fitted maximal effect.

Chain of Thyrotropin receptor (Homo sapiens) (P16473 whole entry, looked up): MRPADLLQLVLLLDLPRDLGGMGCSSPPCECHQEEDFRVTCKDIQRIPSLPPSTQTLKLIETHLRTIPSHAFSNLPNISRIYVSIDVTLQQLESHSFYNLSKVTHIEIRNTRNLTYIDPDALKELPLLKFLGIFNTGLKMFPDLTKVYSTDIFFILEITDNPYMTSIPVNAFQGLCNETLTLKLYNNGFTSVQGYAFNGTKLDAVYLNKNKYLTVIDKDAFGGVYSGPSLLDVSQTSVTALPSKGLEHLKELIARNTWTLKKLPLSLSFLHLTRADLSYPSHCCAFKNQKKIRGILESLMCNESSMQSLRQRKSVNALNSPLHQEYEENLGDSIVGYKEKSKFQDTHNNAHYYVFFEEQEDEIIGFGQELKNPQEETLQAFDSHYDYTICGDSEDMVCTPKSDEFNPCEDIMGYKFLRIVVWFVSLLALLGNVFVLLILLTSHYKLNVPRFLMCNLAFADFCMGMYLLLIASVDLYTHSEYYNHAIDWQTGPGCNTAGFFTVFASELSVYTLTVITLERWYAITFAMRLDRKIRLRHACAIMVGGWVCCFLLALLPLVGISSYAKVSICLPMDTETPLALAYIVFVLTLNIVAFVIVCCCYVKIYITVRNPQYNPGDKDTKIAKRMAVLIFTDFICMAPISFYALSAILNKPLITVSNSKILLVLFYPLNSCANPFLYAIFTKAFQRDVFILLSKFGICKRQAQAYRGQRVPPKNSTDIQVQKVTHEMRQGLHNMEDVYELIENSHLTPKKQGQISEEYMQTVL

| SMILES | Potency | activity change, negative = inhibition |
| --- | --- | --- |
| O | inactive | – |
| CCCC(=O)c1ccccc1 | – | 3.43% (inactive) |
| COc1ccc(COC(C)=O)cc1 | inactive | – |
| Cc1cc(C2(c3cc(C)c(O)cc3C)OS(=O)(=O)c3ccccc32)c(C)cc1O | – | -3.52% (inactive) |
| O=C1NCC2(CCN(CCc3ccccc3)CC2)O1 | – | 1.88% [at 42.5 µM] (inactive) |
| c1ccc2c(c1)CCCC2C1=NCCN1 (stereo not given) | – | 0.729% [at 42.5 µM] (inactive) |
| COC(=O)[C@H]1[C@H]2C[C@@H]3c4[nH]c5cc(OC)ccc5c4CCN3C[C@H]2C[C@@H](OC(=O)c2cc(OC)c(OC)c(OC)c2)[C@@H]1OC | inactive | – |
| Cc1cccc2n[nH]nc12 | inactive | – |
| COc1cc(C(=S)N2CCOCC2)ccc1O | – | -4.18% [at 42.5 µM] (inactive) |
| C=CS(=O)(=O)O | – | -0.129% (inactive) |
| C=CC(=O)OCCCCCCOC(=O)C=C | inactive | – |
| CCOC(=O)C(C)C(C)=O (stereo not given) | – | 1.17% (inactive) |
| CCC(C)(C)C(=O)O[C@H]1C[C@@H](C)C=C2C=C[C@H](C)[C@H](CC[C@@H]3C[C@@H](O)CC(=O)O3)[C@H]21 | inactive | – |
| CCn1cc(C(=O)O)c(=O)c2cc(F)c(N3CCNC(C)C3)c(F)c21 (stereo not given) | – | -7.14% [at 42.5 µM] (inactive) |
| CN(C)c1ccc(C(=C2C=CC(=[N+](C)C)C=C2)c2ccccc2)cc1 | 29.8 µM (active) and inactive | – |
| COC(=O)/C=C/c1ccccc1 | – | -0.775% (inactive) |
| CC(C)(c1ccccc1)c1ccc(Nc2ccc(C(C)(C)c3ccccc3)cc2)cc1 | inactive | – |
| CC(=O)CC(C)=O | – | 7.34% (inactive) |
| CCCOC(=O)c1cc(O)c(O)c(O)c1 | inactive | – |
| CC(=O)OCC1=C(C(=O)O)N2C(=O)[C@@H](NC(=O)Cc3cccs3)[C@H]2SC1 | – | -1.22% [at 42.5 µM] (inactive) |

| SMILES | Potency | activity change, negative = inhibition |
| --- | --- | --- |
| Nc1ccc2cc3ccccc3cc2c1 | inactive | – |
| C[N+]1([O-])CCOCC1 | – | 0.311% (inactive) |
| N[C@@H]1CONC1=O | – | -5.03% [at 42.5 µM] (inactive) |
| COc1ccc(CCN2CCC(Nc3nc4ccccc4n3Cc3ccc(F)cc3)CC2)cc1 | 31.3 µM (active) and inactive | – |
| O=C(O)c1cccc(C(=O)O)c1 | inactive | – |
| Cc1ccc(-c2cc(C(F)(F)F)nn2-c2ccc(S(N)(=O)=O)cc2)cc1 | inactive | – |
| O=S(=O)(O)c1ccc2nc(-c3ccccc3)[nH]c2c1 | – | 0.594% [at 42.5 µM] (inactive) |
| O=C(OCc1ccccc1)c1ccc(O)cc1 | inactive | – |
| Cc1cccc([N+](=O)[O-])c1C(=O)O | – | -0.434% (inactive) |
| COc1ccc(CCN(C)CCCC(C#N)(c2ccc(OC)c(OC)c2)C(C)C)cc1OC (stereo not given) | 43.2 µM (active) | – |
| Cc1cc(Cc2cc(C)cc(C(C)(C)C)c2O)c(O)c(C(C)(C)C)c1 | inactive | – |
| c1cc(C(c2ccc(OCC3CO3)cc2)C(c2ccc(OCC3CO3)cc2)c2ccc(OCC3CO3)cc2)ccc1OCC1CO1 (stereo not given) | inactive | – |
| COC(c1ccccc1)(c1ccccc1)[C@H](Oc1nc(C)cc(C)n1)C(=O)O | – | -2.88% [at 42.5 µM] (inactive) |
| CC(COc1ccccc1)N(CCCl)Cc1ccccc1 (stereo not given) | inactive | – |
| O=C(O)c1cc(Cl)cc(Cl)c1 | – | -2.62% (inactive) |
| CCCCCCCCCCCCCCCCCl | – | -1.34% [at 19 µM] (inactive) |
| Nc1nc(=S)c2[nH]cnc2[nH]1 | inactive | – |
| Oc1c(Cl)cc(Cl)cc1Sc1cc(Cl)cc(Cl)c1O | inactive | – |
| Cc1ccc(S(=O)(=O)Oc2ccc(N=Nc3ccc(-c4ccc(N=Nc5c(O)ccc6cc(S(=O)(=O)O)cc(S(=O)(=O)O)c56)c(C)c4)cc3C)cc2)cc1 | 61.4 µM (active) | – |
| O=C(O)CCc1ccccc1 | – | 2.2% (inactive) |
